Bioassay records (PubChem BioAssay)
CCT modulator = High-Throughput Screening for Modulators of Cytosolic Chaperonin Activity; purified chaperonin ATPase assay, HTRF ADP detection, 30 min; activity change, % (test concentration not listed), hits read low; actives 0.3% (n = 360,000); AID 651819, 2012; in the data active = activity change below about -30%; note: % is set by controls: 0 for no effect and ±100 for the full control effect
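ATPase activity: ADP formed was measured by HTRF Transcreener (665/615 nm ratio) after 30 min at 37 deg C with 10 uM ATP. Compounds screened at one 76 uM concentration against 40 or 20 nM TRiC in Tris pH 7.4/KCl/MgCl2/DTT buffer.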
MmCpn inh = Inhibitors of TCP-1 ring complex (TRiC) of Methanococcus maripaludis (MmCpn): qHTS. purified Mm-Cpn ATPase, ADP Transcreener TR-FRET. Chaperonin Mm-Cpn (Methanococcus maripaludis). Potency, µM (top dose mostly 76.9 µM), for the others: at the highest dose activity, negative = inhibition, most hits filed as inhibitors. actives 0.031% (n = 330,000); note: potency is the fitted concentration of half-maximal effect; % is set by controls: 0 for no effect and ±100 for the full control effect; nearly all actives have a fitted effect of over 80% in size
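ATP (10 uM final) was added to archaeal chaperonin (25 nM final) after 10 min exposure to test compound at 37°C; after 30 min further incubation, ADP was detected by competitive TR-FRET.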
USP2a block = qHTS Assay for Inhibitors of Ubiquitin-specific Protease USP2a Using CHOP2 as the Reporter; Ubiquitin carboxyl-terminal hydrolase 2 (Homo sapiens), O75604; USP2 core, Ub-CHOP2 coupled fluorogenic reporter, 485/531; Potency, µM (highest dose often 38.3 µM), inactives show at the highest dose activity change, negative = inhibition, usual class: inhibitors; actives 0.01% (n = 330,000);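 note: potency is the fitted concentration of half-maximal effect; plate controls were DMSO wells for no effect and full inhibition by NEM control for full effect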
Target sequence (O75604 whole entry, looked up): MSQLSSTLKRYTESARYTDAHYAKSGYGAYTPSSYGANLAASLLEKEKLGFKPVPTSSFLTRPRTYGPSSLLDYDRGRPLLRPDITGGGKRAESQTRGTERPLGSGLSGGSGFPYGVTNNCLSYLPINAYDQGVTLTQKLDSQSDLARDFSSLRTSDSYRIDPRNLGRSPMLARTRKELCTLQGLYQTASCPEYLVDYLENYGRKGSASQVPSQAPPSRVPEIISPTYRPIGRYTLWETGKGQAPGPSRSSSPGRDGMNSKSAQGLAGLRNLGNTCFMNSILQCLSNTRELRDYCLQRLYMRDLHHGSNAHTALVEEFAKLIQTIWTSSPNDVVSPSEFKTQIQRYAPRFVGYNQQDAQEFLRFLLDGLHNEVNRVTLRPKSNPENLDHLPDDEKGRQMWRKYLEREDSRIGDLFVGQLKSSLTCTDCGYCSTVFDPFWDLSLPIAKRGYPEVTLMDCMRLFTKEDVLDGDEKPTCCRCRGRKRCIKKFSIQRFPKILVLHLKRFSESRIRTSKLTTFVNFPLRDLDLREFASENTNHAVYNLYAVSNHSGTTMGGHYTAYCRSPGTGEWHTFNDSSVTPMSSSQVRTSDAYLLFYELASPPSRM
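USP2 core (10nM final) preincubated 30min RT with compound in 20mM Tris-HCl pH 8.0, 2mM CaCl2, 2mM beta-mercaptoethanol, 0.05% CHAPS; 25nM Ub-CHOP2 plus 25nM reporter substrate added, fluorescence (Ex485/Em531) read after 60min.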
ASM inhibitor = Inhibitors of Secretory Acid Sphingomyelinase (S-ASM): qHTS; Sphingomyelin phosphodiesterase (Homo sapiens), P17405; placental ASM, HMU-PC fluorogenic substrate, 60 min; Potency, µM (highest dose often 57.5 µM), for inactives: top-dose activity change, negative = inhibition, actives largely listed as inhibitors; actives 0.006% (n = 340,000); AID 504937, 2011; note: potency is the fitted concentration of half-maximal effect
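HMU-PC0 cleavage (9 uM final) by human placental ASM, 60 min at 37 °C following 10 min compound exposure at RT; stopped at pH 10, fluorescence Ex 386/Em 447 nm.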
Active calls of the source: *. This is a sample that favours compounds with a hit; in the whole collection about 0.3% have one here. Unless noted, calls come from the whole dose curve; as a rule, active = well fitted curve in the direction sought with a large enough effect; inconclusive = small, poorly fitted or top-dose-only effect, or another doubt; inactive = no such curve, though single readings can be large; an effect the other way counts as inactive or inconclusive.

How did COc1ccccc1N1CCN(C(=O)c2ccc(Cn3c(=S)[nH]c4cc5c(cc4c3=O)OCO5)cc2)CC1 do in these assays?
CCT modulator: -31.0*; MmCpn inh: -4.0%; USP2a block: -1.6%; ASM inhibitor: -7.9%

Results for CCN(CC)CCN(C)Cc1nc(C(c2ccccc2)c2ccccc2)no1 ?
CCT modulator: -0.4; MmCpn inh: -1.5%; USP2a block: -1.4%; ASM inhibitor: 1.0%

Results for Cc1cc2nc3ccc(=[N+](C)C)cc-3sc2cc1N ?
CCT modulator: 2.6; MmCpn inh: 31.6µM*; USP2a block: -1.9%; ASM inhibitor: -12.1%

How did CC(O)[C@@H](C(=O)N1CCNCC1)n1cc(CCCCN)nn1 (stereo partly specified) do in these assays?
CCT modulator: -1.5; USP2a block: 0.3%; ASM inhibitor: -0.3%

Results for Clc1ccc(C2Nc3cccc4cccc(c34)N2)cc1 ?
CCT modulator: -55.5*; MmCpn inh: 0.7%; USP2a block: 0.5%; ASM inhibitor: -6.4%

Results for CS(=O)(=O)N1CCN(c2ccccc2NC(=O)Cc2ccc(Cl)cc2)CC1 ?
CCT modulator: -32.3*; MmCpn inh: -0.4%; USP2a block: 2.0%; ASM inhibitor: 3.7%

How did O=C(CSc1nnc2ccc(-c3ccccn3)nn12)Nc1ccc(F)cc1 do in these assays?
CCT modulator: 1.0

How did CCCN1C(=O)c2ccccc2NC1c1ccc(OC)cc1O (stereo unspecified) do in these assays?
CCT modulator: -85.5*; MmCpn inh: 0.8%; USP2a block: 4.8%; ASM inhibitor: 27.6%

Results for O=C(COc1ccccc1)Nc1ccc(-c2ccc(N3CCOCC3)nn2)cc1 ?
CCT modulator: -137.5*; MmCpn inh: -7.8%; USP2a block: 2.6%; ASM inhibitor: -1.4%

How did O=C(CSc1ncnc2ccccc12)c1ccc2c(c1)OCCO2 do in these assays?
CCT modulator: -1.6; MmCpn inh: 20µM*; USP2a block: -0.5%; ASM inhibitor: 0.7%

How did O=C(CCc1ccccc1)NCCCN1CCOCC1 do in these assays?
CCT modulator: -31.4*; MmCpn inh: 0.8%; USP2a block: -0.2%; ASM inhibitor: 3.1%

What do the screens show for `Cc1ccccc1CN(C)CC(=O)NC(C)CCc1ccccc1` (stereo unspecified)?
CCT modulator: -93.9*; MmCpn inh: 0.4%; USP2a block: 2.6%; ASM inhibitor: 8.2%

Results for COC(=O)c1c(-c2ccc(OC)cc2)sc2ccc(OC)cc12 ?
CCT modulator: -3.8; MmCpn inh: 44.7µM*; USP2a block: 0.8%; ASM inhibitor: -4.2%

How did NC(=O)CSc1nnc(NC(=O)c2ccc(S(=O)(=O)N3CCOCC3)cc2)s1 do in these assays?
CCT modulator: -58.1*; MmCpn inh: 0.6%; USP2a block: 0.7%; ASM inhibitor: 6.1%

Results for CCn1c(CN2CCOCC2)nnc1SCC(=O)Nc1ccc(C(C)=O)cc1 ?
CCT modulator: 0.2; MmCpn inh: -1.2%; USP2a block: inconclusive; ASM inhibitor: 14.8%

Results for COc1ccc2[nH]c3c(c2c1)CCNC3(C)CCc1ccc(Cl)nc1 (stereo unspecified) ?
CCT modulator: -30.7*; MmCpn inh: -2.1%; USP2a block: 4.5%; ASM inhibitor: 2.6%

What do the screens show for `O=C(Cn1cnc2sc3c(c2c1=O)CCCC3)NCC(=O)Nc1c(F)cccc1F`?
CCT modulator: 0.6; MmCpn inh: 0.4%; USP2a block: 2.7%; ASM inhibitor: 2.9%

What do the screens show for `c1ccc2[nH]c(NC3=NCCC3)nc2c1`?
CCT modulator: -97.6*; MmCpn inh: 0.1%; USP2a block: 0.9%; ASM inhibitor: 0.5%

How did COc1ccc2c(C(=O)NCCCCO)c(-c3ccc(S(C)(=O)=O)cc3)sc2c1 do in these assays?
CCT modulator: -2.3; MmCpn inh: -14.5%; USP2a block: 0.1%; ASM inhibitor: inactive

What do the screens show for `CCCN1C(=O)SC(CC(=O)Nc2cccc3ccccc23)C1=O` (stereo unspecified)?
CCT modulator: -3.7; MmCpn inh: 0.5%; USP2a block: 0.9%; ASM inhibitor: 3.2%

How did NS(=O)(=O)c1ccc(CCNC(=O)c2cc(-c3ccccn3)nc3ccc(Br)cc23)cc1 do in these assays?
CCT modulator: -31.8*; MmCpn inh: inconclusive; USP2a block: 5.6%; ASM inhibitor: -3.2%

What do the screens show for `O=C(NCc1ccccn1)Nc1cccc(Cl)c1`?
CCT modulator: -42.5*; MmCpn inh: -2.2%; USP2a block: 1.5%; ASM inhibitor: -0.4%

Results for O=c1c2oc3nc4c(cc3c2ncn1CCCc1ccccc1)CCCC4 ?
CCT modulator: -31.7*; MmCpn inh: 1.3%; USP2a block: 0.9%; ASM inhibitor: -7.0%

Results for COc1cccc(CN2CCC(n3nccc3NC(=O)C3CC3)CC2)c1 ?
CCT modulator: 0.8; MmCpn inh: -2.1%; USP2a block: 1.4%; ASM inhibitor: 1.1%

What do the screens show for `O=C(O)c1cc(O)c2c(c1)[C@@H]([C@H]1c3cc(C(=O)O)cc(O)c3C(=O)c3c(O[C@@H]4O[C@H](CO)[C@@H](O)[C@H](O)[C@H]4O)cccc31)c1cccc(O[C@@H]3O[C@H](CO)[C@@H](O)[C@H](O)[C@H]3O)c1C2=O`?
CCT modulator: -0.2; MmCpn inh: -7.1%; USP2a block: 2µM*; ASM inhibitor: -27.9%

What do the screens show for `COc1ccccc1C1(O)CCN(CC(=O)Nc2nc(-c3ccccc3)cs2)CC1`?
CCT modulator: -45.6*; MmCpn inh: -0.4%; USP2a block: 2.3%; ASM inhibitor: -1.3%

How did CC1C/C(=C/c2ccncc2)C(=O)/C(=C/c2ccncc2)C1 (stereo unspecified) do in these assays?
CCT modulator: -37.8*; MmCpn inh: -1.1%; USP2a block: -2.4%; ASM inhibitor: -1.6%

Results for Cc1ccc(C(=O)n2nc(-c3ccccc3)nc2NCc2ccco2)cc1 ?
CCT modulator: -60.0*; MmCpn inh: -2.9%; USP2a block: 3.1%; ASM inhibitor: -6.1%

What do the screens show for `O=C(CCS(=O)(=O)c1ccc(Br)cc1)N1CCCCCC1`?
CCT modulator: -73.6*; MmCpn inh: 0.6%; USP2a block: -1.1%; ASM inhibitor: 4.0%

Results for NS(=O)(=O)c1ccc(CCNC(=O)c2ccc(Br)s2)cc1 ?
CCT modulator: -2.6; MmCpn inh: -1.5%; USP2a block: -0.2%; ASM inhibitor: -0.7%

How did Cc1cc(C(=O)Nc2nnc(C(F)(F)F)s2)cs1 do in these assays?
CCT modulator: -33.7*; MmCpn inh: -1.2%; USP2a block: 3.8%; ASM inhibitor: -1.7%

What do the screens show for `CCOc1ccccc1-c1nc(C(N)=O)c2[nH]c(=O)n(-c3cccc(C)c3)c2n1`?
CCT modulator: 1.7; MmCpn inh: -1.6%; USP2a block: 1.7%; ASM inhibitor: 81.6%
